Consider six compounds from PubChem BioAssay AID1508601 (ICCB-Longwood Screening Facility, Harvard Medical School, 2020).

Where “and” joins values, the source holds several entries; their conditions need not be identical. Equal values may be shown once. The whole screen tested about 5,700 compounds, of which about 85 (1%) were called active. Rule as the data show it: active = p53-positive nuclei above about 36% (passing the limit was not always enough); inactive = the rest. The list comes from a sample in which actives are over-represented; it also holds similar structures and randomly drawn compounds.

The nature of experiment [1]: p53 stabilisation in HPV-positive human cells, imaging, p53-positive nuclei imaging, 24 h, 48 h (AID 1508601). The following applies: 24/48 h.
Experiment [2] deals with Cellular tumor antigen p53 (Homo sapiens) (UniProt P04637). Described as above. To be noted: 24/48 h, stronger effect = higher value.
Cellular tumor antigen p53 (Homo sapiens), sequence (P04637 whole entry, looked up): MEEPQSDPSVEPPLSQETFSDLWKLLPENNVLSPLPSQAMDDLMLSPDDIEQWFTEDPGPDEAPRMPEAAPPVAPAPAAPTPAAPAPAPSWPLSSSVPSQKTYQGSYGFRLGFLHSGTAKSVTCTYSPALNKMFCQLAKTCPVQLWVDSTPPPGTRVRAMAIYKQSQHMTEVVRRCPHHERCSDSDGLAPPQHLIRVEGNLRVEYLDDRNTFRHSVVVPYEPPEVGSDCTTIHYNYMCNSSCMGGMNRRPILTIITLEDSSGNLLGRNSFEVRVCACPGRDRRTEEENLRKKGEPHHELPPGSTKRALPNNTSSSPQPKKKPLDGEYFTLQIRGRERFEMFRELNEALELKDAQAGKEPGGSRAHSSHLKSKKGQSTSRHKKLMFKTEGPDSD
[3] abbreviates: measured here: cell number at 24 h, Library stock concentration: 3.33 mM.
[4] abbreviates: measured here: cell number at 48 h, Library stock concentration: 3.33 mM.
Where [5] appears, read: Library stock concentration: 3.33 mM.
Where [6] appears, read: measured here: p53 positive nuclei at 24 h, Library stock concentration: 3.33 mM.
[7] abbreviates: measured here: cell number at 24 h, Library stock concentration: 10 mM.
Where [8] appears, read: measured here: cell number at 48 h, Library stock concentration: 10 mM.
Where [9] appears, read: Library stock concentration: 10 mM.
Setting [10] is: measured here: p53 positive nuclei at 24 h, Library stock concentration: 10 mM.

For the compound `COc1cc2ncc(-c3ccccc3)nc2cc1OC`, the nuclei count, normalised was determined as 78.5% in experiment [1] (setting [3]) and 45.1% in experiment [1] (setting [4]). Moreover, the p53-positive nuclei, normalised is 55.2% (active) in experiment [2] (setting [5]) and 3.05% in experiment [2] (setting [6]).
The like results for `O=C(O)c1cc(-c2ccccc2)nc2ccccc12` were, in that order, 111%, 106%, -0.105% (inactive) and -0.282%.
The like results for `CCC(C(C)O)n1ncn(-c2ccc(N3CCN(c4ccc(OCC5CO[C@@](Cn6cncn6)(c6ccc(F)cc6F)C5)cc4)CC3)cc2)c1=O` (stereo partly specified) were, in that order, 91.3%, 91.4%, -0.489% (inactive) and -0.171%.
Consider `CCOC(=O)c1sc(NC(=O)c2ccco2)c(SC#N)c1C`, for which the nuclei count, normalised is 118% in experiment [1] (measured here: cell number at 24 h, Library stock concentration: 500 nM); 119% in experiment [1] (measured here: cell number at 24 h, Library stock concentration: 1.5 uM); 115% in experiment [1] (measured here: cell number at 24 h, Library stock concentration: 4.6 uM); 107% in experiment [1] (measured here: cell number at 24 h, Library stock concentration: 13.7 uM); 124% in experiment [1] (measured here: cell number at 24 h, Library stock concentration: 41 uM); 109% in experiment [1] (measured here: cell number at 24 h, Library stock concentration: 123 uM). The nuclei count, normalised in experiment [1] (measured here: cell number at 24 h, Library stock concentration: 370 uM) worked out at 113%; in experiment [1] (measured here: cell number at 24 h, Library stock concentration: 1.111 mM), 114%; in experiment [1] (measured here: cell number at 24 h, Library stock concentration: 3.333 mM), 103%; in experiment [1] (setting [7]), 97.4%; in experiment [1] (measured here: cell number at 48 h, Library stock concentration: 500 nM) it was 111%; in experiment [1] (measured here: cell number at 48 h, Library stock concentration: 1.5 uM) it was 109%. The nuclei count, normalised in experiment [1] (measured here: cell number at 48 h, Library stock concentration: 4.6 uM) is 104%; in experiment [1] (measured here: cell number at 48 h, Library stock concentration: 13.7 uM), 103%; in experiment [1] (measured here: cell number at 48 h, Library stock concentration: 41 uM), 110%; in experiment [1] (measured here: cell number at 48 h, Library stock concentration: 123 uM), 106%; in experiment [1] (measured here: cell number at 48 h, Library stock concentration: 370 uM), 110%; in experiment [1] (measured here: cell number at 48 h, Library stock concentration: 1.111 mM), 112%. Moreover, the nuclei count, normalised in experiment [1] (measured here: cell number at 48 h, Library stock concentration: 3.333 mM) stood at 106%; in experiment [1] (setting [8]), 101%. Also, the p53-positive nuclei, normalised is 0.102% (inactive) in experiment [2] (Library stock concentration: 500 nM); -0.24% (inactive) in experiment [2] (Library stock concentration: 1.5 uM); -0.158% (inactive) in experiment [2] (Library stock concentration: 4.6 uM); -0.0345% (inactive) in experiment [2] (Library stock concentration: 13.7 uM); 0.07% (inactive) in experiment [2] (Library stock concentration: 41 uM); 0.0394% (inactive) in experiment [2] (Library stock concentration: 123 uM). In addition, the p53-positive nuclei, normalised was 0.143% (inactive) in experiment [2] (Library stock concentration: 370 uM); 0.138% (inactive) in experiment [2] (Library stock concentration: 1.111 mM); 0.637% (inactive) in experiment [2] (Library stock concentration: 3.333 mM); 1.1% (inactive) in experiment [2] (setting [9]); -0.0629% in experiment [2] (measured here: p53 positive nuclei at 24 h, Library stock concentration: 500 nM); -0.173% in experiment [2] (measured here: p53 positive nuclei at 24 h, Library stock concentration: 1.5 uM). Also, the p53-positive nuclei, normalised in experiment [2] (measured here: p53 positive nuclei at 24 h, Library stock concentration: 4.6 uM) was -0.116%; in experiment [2] (measured here: p53 positive nuclei at 24 h, Library stock concentration: 13.7 uM) it was -0.111%; in experiment [2] (measured here: p53 positive nuclei at 24 h, Library stock concentration: 41 uM), -0.122%; in experiment [2] (measured here: p53 positive nuclei at 24 h, Library stock concentration: 123 uM), 0.00346%; in experiment [2] (measured here: p53 positive nuclei at 24 h, Library stock concentration: 370 uM) it was 0.0563%; in experiment [2] (measured here: p53 positive nuclei at 24 h, Library stock concentration: 1.111 mM), 0.34%. Also, the p53-positive nuclei, normalised in experiment [2] (measured here: p53 positive nuclei at 24 h, Library stock concentration: 3.333 mM) is 1.08%; in experiment [2] (setting [10]) it was 2.09%.
`COc1cc(C(=O)NS(=O)(=O)c2ccccc2C)ccc1Cc1cn(C)c2ccc(NC(=O)OC3CCCC3)cc12`: the nuclei count, normalised in experiment [1] (measured here: cell number at 24 h, Library stock concentration: 80 uM) came to 110%; in experiment [1] (measured here: cell number at 24 h, Library stock concentration: 400 uM), 108%; in experiment [1] (measured here: cell number at 24 h, Library stock concentration: 2 mM), 113%; in experiment [1] (setting [3]) it was 103%; in experiment [1] (setting [7]), 105%; in experiment [1] (measured here: cell number at 24 h, concentration not given here), 89.5%. Also, the nuclei count, normalised in experiment [1] (measured here: cell number at 48 h, Library stock concentration: 80 uM) is 113%; in experiment [1] (measured here: cell number at 48 h, Library stock concentration: 400 uM) it was 108%; in experiment [1] (measured here: cell number at 48 h, Library stock concentration: 2 mM) it was 111%; in experiment [1] (setting [4]) it was 108%; in experiment [1] (setting [8]), 105%; in experiment [1] (measured here: cell number at 48 h, concentration not given here) it was 92.4%. Besides, the p53-positive nuclei, normalised in experiment [2] (Library stock concentration: 80 uM) is -0.138% (inactive); in experiment [2] (Library stock concentration: 400 uM), 0.119% (inactive); in experiment [2] (Library stock concentration: 2 mM), -0.133% (inactive); in experiment [2] (setting [5]) it was -0.0165% (inactive); in experiment [2] (setting [9]), 0.0919% (inactive); in experiment [2] (concentration not given here) it was -0.151% (inactive). In addition, the p53-positive nuclei, normalised in experiment [2] (measured here: p53 positive nuclei at 24 h, Library stock concentration: 80 uM) is -0.0129%; in experiment [2] (measured here: p53 positive nuclei at 24 h, Library stock concentration: 400 uM) it was -0.0637%; in experiment [2] (measured here: p53 positive nuclei at 24 h, Library stock concentration: 2 mM), 0.0356%; in experiment [2] (setting [6]), -0.167%; in experiment [2] (setting [10]), 0.0472%; in experiment [2] (measured here: p53 positive nuclei at 24 h, concentration not given here), 0.0267%.
With `CN1CCc2c(c3ccccc3n2Cc2ccc(C(=O)NO)cc2)C1`, the nuclei count, normalised in experiment [1] (measured here: cell number at 24 h, Library stock concentration: 46 uM) is 117%; in experiment [1] (measured here: cell number at 24 h, Library stock concentration: 278 uM), 120%; in experiment [1] (measured here: cell number at 24 h, Library stock concentration: 1.67 mM), 115%; in experiment [1] (setting [3]), 110% and 92.2%; in experiment [1] (setting [7]), 114%; in experiment [1] (measured here: cell number at 48 h, Library stock concentration: 46 uM) it was 119%. Also, the nuclei count, normalised in experiment [1] (measured here: cell number at 48 h, Library stock concentration: 278 uM) was 116%; in experiment [1] (measured here: cell number at 48 h, Library stock concentration: 1.67 mM), 110%; in experiment [1] (setting [4]), 102% and 95.4%; in experiment [1] (setting [8]) it was 107%. The p53-positive nuclei, normalised was -0.237% (inactive) in experiment [2] (Library stock concentration: 46 uM); 0.0738% (inactive) in experiment [2] (Library stock concentration: 278 uM); 0.201% (inactive) in experiment [2] (Library stock concentration: 1.67 mM); -0.139% (inactive) and -0.349% (inactive) in experiment [2] (setting [5]); -0.117% (inactive) in experiment [2] (setting [9]); -0.158% in experiment [2] (measured here: p53 positive nuclei at 24 h, Library stock concentration: 46 uM). Also, the p53-positive nuclei, normalised was -0.207% in experiment [2] (measured here: p53 positive nuclei at 24 h, Library stock concentration: 278 uM); -0.0538% in experiment [2] (measured here: p53 positive nuclei at 24 h, Library stock concentration: 1.67 mM); -0.314% and -0.356% in experiment [2] (setting [6]); -0.152% in experiment [2] (setting [10]).
